Data on 33 molecules can be found in PubChem BioAssay AID1345085 (National Center for Advancing Translational Sciences (NCATS), 2018).

Records with an inconclusive call do not appear. Calls of active or inactive are those of the source. Calls follow the shape of the dose curve; as a rule, active = well fitted cell-killing curve with a large enough effect; inconclusive = small, poorly fitted or top-dose-only effect, or effect the other way; inactive = no such curve, though single readings can be large or run the other way. *1 amine or outer side, *2 acyl side, *3 side chain or, on linkers, in order; H or OH if unused. Where a SMILES comes first, the peptide text is derived from it. Bridges are numbered along the chain shown (N, C = ends). Roman numbers before positions name the chains, in order. [ ]: non-standard residue; d: D form. Actinocin(9to1) = Cc1c2oc3c(C)ccc(C(=O)[*:1])c3nc-2c(C(=O)[*:2])c(N)c1=O; NMeV = CN[C@H](C(=O)O)C(C)C; Sar = CNCC(=O)O
% is scaled to controls: 0 for no effect and ±100 for the full control effect; potency is read from the fitted curve at half-maximal effect.

The test concerns SKOV3. Description: Confirmatory qHTS for gynecologic anti-cancer compounds from libraries of approved drugs and bioactive compounds. Also: nearly all actives have a fitted effect of over 55% in size. As to conditions: gynecologic cancer cell panel viability, ATPlite luminescence, 48 h; series mostly up to 57.6 µM; activity change, negative = viability loss: at the top concentration. The procedure, abridged: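 ATPlite luminescence read-out of cell viability; IC50 from 11-point 1:3 titrations, 57.5 uM to 0.977 nM, 48 h compound exposure at 37 C, 5% CO2. Cells seeded at 1,000/well 16 h before dosing.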
Regarding `O=C1Cc2cc(CCN3CCN(c4nsc5ccccc45)CC3)c(Cl)cc2N1`, the “activity change, negative = viability loss” value was 3.98% (inactive).

As to `CC[C@@]1(O)C(=O)OCc2c1cc1n(c2=O)Cc2cc3c(CN(C)C)c(O)ccc3nc2-1`, the Potency is 0.544 µM (active).

For the molecule `COc1ccc(CCC(=O)c2c(O)cc(O[C@@H]3O[C@H](CO)[C@@H](O)[C@H](O)[C@H]3O[C@@H]3O[C@@H](C)[C@H](O)[C@@H](O)[C@H]3O)cc2O)cc1O`, the “activity change, negative = viability loss” value was 6.17% (inactive).

Consider `CC(C)C[C@H](NC(=O)[C@H](Cc1ccccc1)NC(=O)c1cnccn1)B(O)O`, for which the Potency was 3.06 µM (active).

`COc1cc2c(c(OC)c1OC)-c1ccc(OC)c(=O)cc1[C@@H](NC(C)=O)CC2`: the “activity change, negative = viability loss” value was 20.6% [at 486 µM] (inactive).

Take `O=C(/C=C/c1cccc(S(=O)(=O)Nc2ccccc2)c1)NO`: the Potency was 1.88 µM (active).

In the case of `Cc1c2oc3c(C)ccc(C(=O)N[C@@H]4C(=O)N[C@H](C(C)C)C(=O)N5CCC[C@H]5C(=O)N(C)CC(=O)N(C)[C@@H](C(C)C)C(=O)O[C@@H]4C)c3nc-2c(C(=O)N[C@@H]2C(=O)N[C@H](C(C)C)C(=O)N3CCC[C@H]3C(=O)N(C)CC(=O)N(C)[C@@H](C(C)C)C(=O)O[C@@H]2C)c(N)c1=O` (I: T[dV]P[Sar][NMeV] / II: T[dV]P[Sar][NMeV]; ester I:1-I:C, II:1-II:C; linker I:N-II:N via Actinocin(9to1)), the Potency was 0.544 µM (active).

In the case of `C[C@@]1(C(=O)Nc2ccc(F)nc2)CCCN1c1nc(Nc2cc(C3CC3)[nH]n2)c2cccn2n1`, the Potency is 3.43 µM (active).

As for `Cc1cnc(Nc2ccc(F)cc2Cl)nc1-c1c[nH]c(C(=O)NC(CO)c2cccc(Cl)c2)c1` (stereo not drawn), the “activity change, negative = viability loss” value is -35.9% (inactive).

As for `Cc1cc(C(C)Nc2ccccc2C(=O)O)c2nc(N3CCOCC3)cc(=O)n2c1` (stereo not drawn), the Potency is 3.06 µM (active).

For `COc1cc(N2CCC(N(C)C)CC2)ccc1Nc1ncc(Cl)c(Nc2ccccc2P(C)(C)=O)n1`, the Potency was 6.11 µM (active).

Turning to `CN(c1nccc(=O)[nH]1)C1CCN(c2nc3ccccc3n2Cc2ccc(F)cc2)CC1`, the “activity change, negative = viability loss” value is 43.6% (inactive).

With `S=c1nc[nH]c2nc[nH]c12`, the Potency was 5.44 µM (active).

Regarding `CCC(=O)N1CCN(c2ccc(-n3c(=O)ccc4cnc5ccc(-c6cnc7ccccc7c6)cc5c43)cc2C(F)(F)F)CC1`, the Potency was 0.0044 µM (active).

For `CN(C)C1CCN(C(=O)c2ccc(NC(=O)Nc3nc(N4CCOCC4)nc(N4CCOCC4)n3)cc2)CC1`, the Potency was 0.109 µM (active).

Regarding `C=CC(=O)Nc1cccc(Oc2nc(Nc3ccc(N4CCN(C)CC4)cc3)ncc2Cl)c1`, the Potency is 1.72 µM (active).

As to `CC(C)CC(=O)Nc1n[nH]c2c1CN(C(=O)C1CCN(C)CC1)C2(C)C`, the “activity change, negative = viability loss” value is 0.349% (inactive).

Turning to `NC(=O)c1cnc(-c2ccc(C3(N)CCC3)cc2)c(-c2ccccc2)c1`, the Potency is 9.68 µM (active).

For the molecule `Cc1csc(NC(=O)c2sc3nc4c(c(C(F)(F)F)c3c2N)CCC4)n1`, the Potency is 1.53 µM (active).

Turning to `Cc1ccc(C(=O)Nc2ccc(CN3CCN(C)CC3)c(C(F)(F)F)c2)cc1C#Cc1cnc2cccnn12`, the Potency was 12.2 µM (active).

For the molecule `Nc1nc(Cl)nc2c1ncn2C1OC(CO)C(O)C1F` (stereo not drawn), the Potency is 0.432 µM (active).

Take `Cc1cc(CN2CCN(c3c(Br)cnc4nc(-c5ccc(N6CCN(C)CC6)cc5)[nH]c34)CC2)no1`: the Potency is 34.3 µM (active).

Consider `Cc1nc(N)ncc1-c1nc(N2CCOCC2)c2sc(C(C)(C)O)cc2n1`, for which the Potency is 0.432 µM (active).

`CC(C)n1nc(-c2cc3cc(O)ccc3[nH]2)c2c(N)ncnc21`: the Potency was 3.85 µM (active).

Turning to `CC(C)C[C@H](NC(=O)[C@H](CCc1ccccc1)NC(=O)CN1CCOCC1)C(=O)N[C@@H](Cc1ccccc1)C(=O)N[C@@H](CC(C)C)C(=O)[C@@]1(C)CO1`, the Potency was 13.7 µM (active).

In the case of `CN1CCN(c2cccc(Nc3nc4c(-c5ccc(S(C)(=O)=O)cc5)cccn4n3)c2)CC1`, the “activity change, negative = viability loss” value was -10.2% (inactive).

With `Cc1nc(Nc2n[nH]c3c2CN(C(=O)NC(CN(C)C)c2ccccc2)C3(C)C)c2sccc2n1` (stereo not drawn), the Potency was 3.06 µM (active).

`Cc1cc(C(=O)N2CCN(c3cccc(Cl)c3)CC2)n(-c2ccccc2)n1`: the Potency is 0.544 µM (active).

As for `COc1cc2c(cc1-c1c(C)noc1C)ncc1[nH]c(=O)n(C(C)c3ccccn3)c12` (stereo not drawn), the “activity change, negative = viability loss” value is -18.7% (inactive).

With `Cc1[nH]c2ccccc2c1CCNCc1ccc(/C=C/C(=O)NO)cc1`, the Potency was 0.172 µM (active).

Turning to `Nc1ccn([C@@H]2O[C@H](CO)[C@@H](O)C2(F)F)c(=O)n1`, the Potency is 1.37 µM (active).

Consider `c1cc(N[C@@H]2CCNC2)nc(-c2cnc3ccc(-c4cn[nH]c4)cn23)c1`, for which the “activity change, negative = viability loss” value was -12.7% (inactive).

As for `CN[C@@H](C)C(=O)N[C@H]1CN(C(=O)CC(C)C)CC[C@H]2CC[C@@H](C(=O)NC(c3ccccc3)c3ccccc3)N2C1=O`, the Potency was 0.611 µM (active).
